Experimental data taken from PubChem BioAssay AID624504 (Sanford-Burnham Center for Chemical Genomics, 2012).
Hit rate of the full screen: of about 5,000 compounds, about 3,900 (78%) were called active. Rule as the data show it: active = inhibition above about 22%; inactive = the rest. The set was probably picked from earlier hits. These entries were drawn from the full list.

assay: fluorescence retest of MPTP screen hits in isolated mitochondria, single concentration (AID 624504); details: membrane potential, Rhodamine 123 fluorescence, at 10 µM, hits give high values;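 also: 0% = DMSO vehicle and 100% = positive control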

inhibition, inactive:
COc1ccc2sc(N(CCCN(C)C)C(=O)c3ccc(S(=O)(=O)N(C)C4CCCCC4)cc3)nc2c1 -15.4%, CCCCc1nc(NCCN)c(C#N)c2c1CSC(C)(C)C2 -9.33%, C[C@@H](CN1CCC[C@H]1CN1C(N)=NC[C@@H]1Cc1ccccc1)N1C[C@@H](Cc2ccccc2)N(CCCC2CCCC2)C1=N 7.61%, CCCCN(CCCC)CCC(O)c1cc2c(Cl)cc(Cl)cc2c2cc(C(F)(F)F)ccc12 (stereo not drawn) -7.09%, c1ccc2c(c1)CSc1sccc1C2=C1CCNCC1 -11.2%, FC(F)(F)COc1nc(N2CCCCC2)nc(N2CCNCC2)n1 -11.8%, Cc1ccc(-c2noc(CCC(=O)Nc3ccccc3N3CCN(C)CC3)n2)cc1 -2.79%, Cc1cccc(-c2nc3ccc(C(=O)NCCN4CCN(C)CC4)cc3nc2-c2cccc(C)c2)c1 -16.4%

inhibition, active:
O=C(/C=C/c1ccc(F)cc1)Nc1cccc(S(=O)(=O)Nc2cccc(C(F)(F)F)c2)c1 69.5%, S=C(Nc1ccccc1)Nc1ccc2ccccc2c1 89.2%, Cc1oc2c(F)c(F)c(F)c(F)c2c1S(=O)(=O)Nc1cccc(C(F)(F)F)c1 83.5%, O=C(Nc1nc2ccc([N+](=O)[O-])cc2s1)c1ccc(S(=O)(=O)N2CCCc3ccccc32)cc1 74.7%, COc1cc(C(=O)Nc2oc(-c3ccccc3)c(-c3ccccc3)c2C#N)cc(OC)c1OC 63%, O=C(NNc1c2ccccc2nc2ccccc12)c1cc2ccccc2cc1O 31.4%, O=C(Nc1cccc(F)c1)c1coc(=O)c(Br)c1 77.9%, Cc1nc2c(OCc3cccc(Cl)c3)cccn2c1N(C)CC1CC1 107%, O=C(CSc1nc2ccc([N+](=O)[O-])cc2[nH]1)c1ccc(Cl)cc1 76.5%, O=C(Nc1nc2ccc([N+](=O)[O-])cc2s1)c1ccncc1 20.6%, Cc1cccc(NC(=S)Nc2ccc(Cl)c(Cl)c2)c1 90.8%, Cc1nc2c(OCc3ccc(Cl)cc3Cl)cccn2c1N(C)CC1CC1 105%, Cc1cccc(COc2ccccc2/C=N/Nc2ccc([N+](=O)[O-])cc2)c1 81.5%, N/C(=N\OC(=O)Nc1ccc(Cl)c(Cl)c1)c1ncc(C(F)(F)F)cc1Cl 118%, COc1cc(NC(=O)c2ccccc2NS(=O)(=O)c2ccc(Cl)s2)cc(OC)c1 75.8%, O=C(c1cc(-c2cccc(O)c2)on1)N1CCc2ccccc2C1 33.5%, COc1ccc(CC(=O)Nc2nc(-c3ccc(F)c(F)c3)cs2)cc1OC 94.5%, Fc1ccccc1CNC(=S)Nc1ccc(Cl)cc1 90.7%, S=C(NCc1ccc(Cl)cc1)NC12CC3CC(CC(C3)C1)C2 83.4%, CCC(C)(C)c1ccc(Oc2ccc(NC(=O)COC(=O)C3=COCCO3)cc2)cc1 55.3%, COc1ccc2c(c1)c(=Cc1ccc(N(C)C)cc1)c1cc(-c3ccccc3)[n+](C)n12 79.7%, CCc1ccc(Nc2n[n+](-c3ccccc3)c(-c3cccc(Cl)c3Cl)s2)cc1 86.2%, CN1CCN(CCNC(=O)Nc2ccc([N+](=O)[O-])cc2)CC1 75.1%, CC(NC(=S)Nc1ccccc1)C1COc2ccccc2O1 (stereo not drawn) 87%, Cc1c(C(=O)OC(C)C)sc(NC(=O)c2cccnc2)c1C#N 82.8%, S=C(NCCc1ccccc1)NCc1ccccc1Cl 67.2%, Cc1ccc(S(=O)(=O)N(CC(=O)Nc2cccc([N+](=O)[O-])c2)Cc2ccc(Cl)cc2)cc1 88.5%, CCC(C)N1C(=O)S/C(=C/c2ccc(Sc3nc4ccccc4[nH]3)o2)C1=O (stereo not drawn) 91.4%, O=C(NCCNc1ccc([N+](=O)[O-])cc1)c1cccc2c(Br)cccc12 84.9%, Cc1ccc(S(=O)(=O)Nc2ccc3ncccc3c2)cc1 72.7%, O=C(C/C(=N\NC(=O)c1ccccc1Br)C(F)(F)F)c1cccs1 82.3%, CN(C(=O)Nc1ccc(Cl)cc1)n1cnc2ccccc2c1=O 89.2%, O=c1c2ccccc2nc2n1C(CSCc1cccc(C(F)(F)F)c1)CS2 (stereo not drawn) 80.9%, Fc1ccc2[nH]c3c(N4CCSCC4)ncnc3c2c1 94%, Cc1cccc(OCCNC(=O)CSc2ccc(C(F)(F)F)cc2[N+](=O)[O-])c1 81.3%, Cc1ccc(C)c(S(=O)(=O)N2CCN(c3ncnc4sccc34)CC2)c1 104%, N#Cc1ccc(C(=O)Nc2nc(-c3cccs3)c(C(=O)C(F)(F)F)s2)cc1 109%, CCN1/C(=C\c2ccc3ccccc3[n+]2CC)Sc2cc(C)ccc21 96.3%, FC(F)(F)c1cccc(NC(=S)Nc2cccc(Cl)c2)c1 96.6%, Cc1ccc(NC(=S)NC(NC(=O)Cc2cccc3ccccc23)C(Cl)(Cl)Cl)cc1 (stereo not drawn) 70.9%, COc1ccc(-n2c(C)cc(C(=O)CSc3nnc(-c4cccs4)o3)c2C)cc1 83%, CC1=C/C(=N\OS(=O)(=O)c2ccccc2)C=CC1=O 92.7%, CC(=O)c1ccc(NC(=O)Nc2ccc([N+](=O)[O-])cc2C)cc1 90.3%, COc1ccc(-c2nc3cc(C)ccn3c2NC2CCCCC2)cc1SC1CCCCC1 77.5%, CCOC(=O)N1CCN(C(=O)C2CCN(c3ncnc4c3sc3cccc(F)c34)CC2)CC1 94.4%, O=C(NCCOc1ccccc1F)Nc1ccc(Br)cc1 71.7%, N#C[C@]1(S(=O)(=O)c2ccccc2)C[C@@H]2ON=C(c3cccc(Br)c3)[C@@H]2C1 90.7%, Cc1ccccc1C(=O)NC(=S)Nc1ccc(N2CCN(C(=O)c3ccccc3)CC2)cc1 81.8%, NS(=O)(=O)c1ccc(NC(=S)Nc2ccc(Br)c(Cl)c2)cc1 76%, Cc1nc(N2CCOCC2)c2c(C)c(C(=O)Nc3ccc(C(F)(F)F)cc3)sc2n1 81.9%, O=C(/C(=C/c1cccc(Cl)c1)c1nc2ccccc2[nH]1)c1ccccc1 77.4%, O=C(Nc1cccc(Cl)c1)Nc1ccccc1NS(=O)(=O)c1cccs1 89.6%, O=C(Nc1ccccc1)Nc1nc2ccccc2s1 80.6%, O=C(CC(O)(C(F)(F)F)C(F)(F)F)Nc1ccc(Cl)c(Cl)c1 84.9%, Cc1ccc(NC(=O)Nc2cc(-c3ccccc3)nn2C)cc1Cl 69.1%
